Shown are actives, neighbours in structure and some others; about 1.3% of the full set was active somewhere.
CCT modulator = modulators of cytosolic chaperonin (CCT/TRiC) activity. AID 651819. 360,000 tested, 0.3% active. purified chaperonin ATPase assay, HTRF ADP detection, 30 min. activity change, % (no concentration beside the values), hits read low; in the data active = activity change below about -30%
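ATPase activity: ADP formed was measured by HTRF Transcreener (665/615 nm ratio) after 30 min at 37 deg C with 10 uM ATP. Compounds screened at one 76 uM concentration against 40 or 20 nM TRiC in Tris pH 7.4/KCl/MgCl2/DTT buffer.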
CtBP-E1A blk = inhibitors of CtBP/E1A interaction; AlphaScreen GST-E1A/His-CtBP binding, 1536-well; active compounds read low; 340,000 tested, 0.49% active; activity change, % (concentration not given with the values)
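Homogeneous bead-based format: GST-tagged E1A captured on glutathione donor beads, His-tagged CtBP on nickel acceptor beads; compounds precede bead addition by 2 h at 37 °C.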
Akt phos inh = inhibitors of Akt phosphorylation | 360,000 tested, 0.32% active | Neuro2A IGF-stimulated pAkt S473 HTRF, 20 min; active compounds read low | activity change, % for hits at 50 µM | AID 651550; in the data active = activity change below about -80%; inconclusive = mostly about -51% to -80%
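Single-point screen (50 µM final compound) in Neuro2A cells stimulated 20 min with 6 nM IGF at 37 deg C. After lysis, Ser473-phosphorylated Akt read by HTRF (ex 330 nm, em 615/665 nm) as the 665/615 ratio.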
Six1-Eya2 inh = Six1/Eya2 interaction inhibition | Q15475+O00167 | AlphaScreen GST-Six1/His-Eya2 binding, biochemical; active compounds read low | activity change, % (concentration not given with the values) | 360,000 tested, 0.56% active | AID 651725
Target sequence (O00167 whole entry, looked up): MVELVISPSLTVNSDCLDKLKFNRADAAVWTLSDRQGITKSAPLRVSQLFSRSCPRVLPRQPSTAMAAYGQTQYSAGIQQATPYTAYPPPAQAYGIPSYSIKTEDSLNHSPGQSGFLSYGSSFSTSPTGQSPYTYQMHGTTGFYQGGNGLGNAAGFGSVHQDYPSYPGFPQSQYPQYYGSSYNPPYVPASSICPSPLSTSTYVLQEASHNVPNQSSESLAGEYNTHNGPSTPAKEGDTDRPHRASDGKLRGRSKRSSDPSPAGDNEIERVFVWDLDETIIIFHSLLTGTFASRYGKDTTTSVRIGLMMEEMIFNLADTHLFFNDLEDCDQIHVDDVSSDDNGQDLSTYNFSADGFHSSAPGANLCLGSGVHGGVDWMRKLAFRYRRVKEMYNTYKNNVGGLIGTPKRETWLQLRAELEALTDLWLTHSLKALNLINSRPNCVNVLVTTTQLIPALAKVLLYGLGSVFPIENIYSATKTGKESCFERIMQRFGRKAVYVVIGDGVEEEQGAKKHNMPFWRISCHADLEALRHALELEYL
Target sequence (Q15475 whole entry, looked up): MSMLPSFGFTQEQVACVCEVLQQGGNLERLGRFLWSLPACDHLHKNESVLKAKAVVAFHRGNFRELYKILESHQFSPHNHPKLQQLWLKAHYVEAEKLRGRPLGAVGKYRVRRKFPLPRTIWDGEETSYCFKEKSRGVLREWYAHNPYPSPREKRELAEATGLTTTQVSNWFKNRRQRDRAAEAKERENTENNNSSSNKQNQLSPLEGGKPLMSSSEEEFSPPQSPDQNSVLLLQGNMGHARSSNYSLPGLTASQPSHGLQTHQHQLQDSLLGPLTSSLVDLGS
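AlphaScreen luminescence read after one hour at 37 °C in darkness. Pin-transferred compounds met GST-Six1 and His-Eya2 protein (5X stock 250 nM/500 nM) plus glutathione donor and Ni-chelate acceptor beads (5X, 50 ug/mL).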
Large screens that a line does not name were inactive. Cut-off read from the data, not from the text of the source, unless noted: active = activity change below about -65%; inconclusive = mostly about -30% to -63%; inactive = weaker than that.

O=C(Nc1ccc(Br)cc1)c1ccc(Br)c(S(=O)(=O)Nc2cccnc2)c1	CtBP-E1A blk -66, Six1-Eya2 inh inconclusive
Cc1nc2ccccc2c(=O)n1NC(=O)/C=C/c1ccc(Br)cc1	CtBP-E1A blk -65
O=c1c2ccccc2nc2c3ccccc3c(NCc3ccccn3)nn12	CtBP-E1A blk -69, Six1-Eya2 inh inconclusive
CC(C)(C)NC(=O)CCN(/N=C/c1ccccc1)C1=NS(=O)(=O)c2ccccc21	CtBP-E1A blk -65, Six1-Eya2 inh inconclusive
CC(c1ccco1)N(C(=O)c1ccc(Cl)c([N+](=O)[O-])c1)c1ccccn1 (stereo not given)	none
COc1ccc(Cl)cc1NC(=O)NC1CCCCC1	Akt phos inh -127%
O=C(Oc1ccc(C(=S)N2CCOCC2)cc1)c1ccc([N+](=O)[O-])cc1[N+](=O)[O-]	none
Cc1cc(N2CCCCCC2)nc2ccc(F)cc12	Akt phos inh -92%
CC1=NCCN1S(=O)(=O)c1ccccc1[N+](=O)[O-]	Six1-Eya2 inh -93 (no result: CtBP-E1A blk)
CN1CCN(c2nc3c(c(=O)n(C)c(=O)n3C)n2CC(=O)C23CC4CC(CC(C4)C2)C3)CC1	Akt phos inh -82.3%
OCc1nc2ccccc2n1CCCc1ccccc1	none
COc1ccccc1CNC(=O)C[C@@H]1C[C@H]2c3cc(NC(=O)c4ccc5c(c4)OCO5)ccc3O[C@H]2[C@@H](CO)O1	none
COc1cccc(NC(=S)N2CCN(S(=O)(=O)c3ccccc3)CC2)c1	none
CS(=O)(=O)NCCSCc1ccc(Cl)cc1	Akt phos inh -107.6%
CC1CN(C)CCC1OC(=O)c1ccccc1 (stereo not given)	none
Cc1c(C#N)c2ncnc(N)c2n1-c1ccccc1	Akt phos inh -104%
Cc1ccccc1NC(=S)c1ccc2ccccc2n1	none (no result: CtBP-E1A blk)
C/C(=N\Nc1c(Cl)c(Cl)nc(C(=O)O)c1Cl)c1ccc(O)cc1	CtBP-E1A blk inconclusive, Six1-Eya2 inh -67
CC1CCc2nc(NC(=O)CN3CCN(c4ccc(F)cc4)CC3)sc2C1 (stereo not given)	Six1-Eya2 inh inconclusive
Cc1csc(=O)n1CC(=O)Nc1ccc(C(C)C)cc1	none
COC(=O)C1=C(C)N(C2CCCCC2)C(=O)C1	none
O=C(CC1CCCCC1)NCCS(=O)(=O)N1CCN(c2ccccc2)CC1	none
CCCn1c(=O)[nH]c2ccccc21	none (no result: Akt phos inh)
Cc1ccccc1OCCNc1ccc(C(F)(F)F)cc1[N+](=O)[O-]	CCT modulator -53, Six1-Eya2 inh inconclusive
CCOC(=O)c1c(-c2ccccc2)nc2c(C)cccn12	CCT modulator -119
COc1ccccc1N(CC(=O)NC1CCCC1)C(=O)c1csnn1	Akt phos inh -121%
CCCCCCC(=O)Nc1nnc(CC)s1	Akt phos inh -123%
CC(=C/c1ccccc1)/C=N/Nc1nc(N2CCOCC2)nc(N2CCOCC2)n1	CCT modulator -49
COc1ccc(S(=O)(=O)N2CCC(Cc3ccccc3)CC2)cc1NC(C)=O	none
S=c1[nH]nc(-c2ccccn2)n1/N=C/c1cccs1	CCT modulator -32.2, Six1-Eya2 inh inconclusive
O=[N+]([O-])c1ccc(/C=N/N2CCN(Cc3ccccc3)CC2)cc1	CCT modulator -105, CtBP-E1A blk inconclusive, Six1-Eya2 inh inconclusive
CCN(CC)S(=O)(=O)c1cc(C(=O)Nc2ccc(Cl)cn2)ccc1C	Akt phos inh -113.6%, Six1-Eya2 inh inconclusive
S=c1nc(-c2ccccn2)c(-c2ccccn2)n[nH]1	CtBP-E1A blk -89, Six1-Eya2 inh -83
COc1cccc(NC(=O)Nc2ccc(Br)cn2)c1	none
CCOC(=O)C1CCN(S(=O)(=O)c2ccc(Cl)cc2OC)CC1	none
CCOC(=O)C1=C(C)N(C2CCCCC2)C(=O)C1	Akt phos inh -101.2%
O=C(O)c1ccc(Sc2nnc3ccccn23)c([N+](=O)[O-])c1	none
O=C(Nc1ccccc1-c1ccccc1)c1ccccc1	none (no result: CtBP-E1A blk)
O=C(N/N=C/c1cc([N+](=O)[O-])ccc1O)C1CCCCC1	CtBP-E1A blk -73, Six1-Eya2 inh -74
N#CC1=C(N)OC2=C(C(=O)CCC2)C1C1C=CCCC1 (stereo not given)	Akt phos inh -110%
Cc1[nH]c2ccccc2c1CCO	CCT modulator -30.8
O=C(O)c1cccc(Br)c1	none
CC(=O)Nc1ccc(S(=O)(=O)N2C3CCCC2CC(NC(=O)C2CCCCC2)C3)cc1 (stereo not given)	Six1-Eya2 inh -67.4
COc1cc2[nH]c(=S)nc(NCc3ccccn3)c2cc1OC	CtBP-E1A blk inconclusive, Six1-Eya2 inh -69.6
CC(=O)Nc1ccc(NC(=O)[C@@H]2CCCN2S(=O)(=O)c2ccc3c(c2)OCCO3)cc1	none
O=C(Nc1c2c(nn1-c1ccc(F)cc1)CS(=O)(=O)C2)c1ccc(Br)o1	none
CC(c1ccon1)N(C)C(=O)c1cccc(OC2CCN(S(C)(=O)=O)CC2)c1 (stereo not given)	none
O=C(CCC(=O)Nc1cc(C(F)(F)F)ccc1Cl)N/N=C\c1cc([N+](=O)[O-])ccc1O	CtBP-E1A blk -67
O=c1c(-c2nnc(SCc3ccc(Cl)cc3Cl)o2)cccn1Cc1ccccc1	Akt phos inh -94%
Cn1c(NN)nc2sc3c(c2c1=O)CC(C)(C)OC3	CtBP-E1A blk -77, Six1-Eya2 inh inconclusive
CCN(CC)C(=O)C1=C(C)N(Cc2ccc(OC)cc2)C(=O)C(CC(=O)NCCc2ccccn2)C1 (stereo not given)	none
COC(=O)C1(C)NC(c2cccs2)C2C(=O)N(c3ccc(F)cc3)C(=O)C21 (stereo not given)	Akt phos inh -107%
CCCNC(=O)c1cc2c(c(-c3cccc(-c4cc5ccccc5o4)c3)n1)[C@H](CCO)N(C(=O)NC(C)C)C2	Six1-Eya2 inh inconclusive
CCN(CC)Cc1c(C(=O)N/N=C(\C)c2ccncc2)nnn1-c1nonc1N	none
C/C(=N\Nc1ccc(Cl)c(C(=O)O)c1)c1ccc2c(c1)OCO2	CCT modulator -55
Cc1cc(C)n(CCC(=O)N/N=C/c2c(O)ccc3ccccc23)n1	Six1-Eya2 inh -89 (no result: CtBP-E1A blk)
Cc1nc(N/N=C/c2ccc(O)cc2)c2cnn(-c3ccccc3)c2n1	CtBP-E1A blk -75.6, Six1-Eya2 inh inconclusive
CSc1nc(C)c2c(n1)N(c1ccc(F)cc1)CC2	Akt phos inh -110.6%
Nc1ccn(CCCNCC(c2ccccc2)c2ccccc2)c(=O)n1	none
Cc1cc(C)cc(NC(=O)CN2C(=O)COc3ccc(S(=O)(=O)N4CCCC4)cc32)c1	none (no result: CtBP-E1A blk)
CCS(=O)(=O)NCC(c1cccnc1)N1CCN(c2ccc(OC)cc2)CC1 (stereo not given)	CtBP-E1A blk -75.2
COc1ccc(S(=O)(=O)N2CCC(C(=O)NC3CCCCC3)CC2)cc1OC	none
Cc1nnc(NC(=O)C2c3ccccc3Oc3ccccc32)s1	none
O=C(c1cc(-c2ccncc2)nc2ccc(Br)cc12)N1CCN(c2ccccn2)CC1	Akt phos inh -114%

Compound activity: PubChem, National Center for Advancing Translational Sciences (NCATS)
